# Test results from the supplement of paper PMC10681739.
# Target: RUNX1 (UniProt Q01196)
# Experiment: RUNX1 binding intensity (PBM fluorescence), RUNX1 alone (arbitrary fluorescence units); higher = stronger binding
# Conditions: RUNX1 concentration 2 nM; ETS1 concentration 0 nM
# Procedure: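 Cooperative gcPBM on 36-bp genomic probes with neighbouring ETS1 and RUNX1 sites. Recombinant human RUNX1 (2 nM) was incubated alone or with ETS1 (25 nM) and detected with anti-RUNX1 antibody plus Alexa488 secondary. Values are medians over 4 replicate spots; the RUNX1+ETS1 data were normalised to the RUNX1-only data. The probes sit in constant array flanks that are not printed.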
# 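Also: Full-length recombinant human RUNX1 bound to double-stranded 36-bp genomic probes on a high-density microarray, scored as Alexa488 fluorescence per spot via anti-RUNX1 antibody, median of four replicate spots.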
# Chain of RUNX1 (Q01196 whole entry): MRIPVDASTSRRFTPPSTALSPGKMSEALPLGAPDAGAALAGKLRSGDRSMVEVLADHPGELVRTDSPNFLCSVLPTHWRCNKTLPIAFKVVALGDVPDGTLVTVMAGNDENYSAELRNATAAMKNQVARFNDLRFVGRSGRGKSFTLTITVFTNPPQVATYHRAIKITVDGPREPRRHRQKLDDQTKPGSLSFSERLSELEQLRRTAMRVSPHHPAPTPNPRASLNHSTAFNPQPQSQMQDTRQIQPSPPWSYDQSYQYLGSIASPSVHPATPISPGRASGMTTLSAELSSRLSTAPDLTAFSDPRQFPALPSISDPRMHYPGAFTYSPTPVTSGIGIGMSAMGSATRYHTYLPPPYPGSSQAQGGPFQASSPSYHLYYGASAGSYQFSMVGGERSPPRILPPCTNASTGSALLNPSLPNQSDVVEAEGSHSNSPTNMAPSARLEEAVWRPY
row,Sequence,RUNX1 binding intensity
1,AGGACCTAACACTCAGGAAGTGGTCAACCTTGCTGC,897
2,GTTGTGCTCTTTCCTGCTTCCCGCAGTTTTTTAGTT,1470
3,CTCCGGCGGAAGTTGTCTCTTCGCCGCCGCCGCAGC,792
4,TATGTGTTTTAGGCAGGATGTGGGTTTTAGTCTTTC,840
5,CATGACGAAGGGGAAGGATGTGGTTTGAGGGCAGCA,847
6,GACATCCAGGAAGTGGTGAGAAACCACGTGTGTGTT,747
7,CGAACTCCCGTCCGGCCGCGCCCGCAGCCCGCCGCC,960
8,GGGTCCTTCCGGGTTTTGTGTCGAATCTGCGGCGGC,784
9,CCGGGCTGCGGAAGGCGGGAATTCTGCGGTTCGCGG,1230
10,GTTCTCCTTCCTGTGCCGAGTGTGGTTTGCTATCAA,1250
11,AGTTGGTTCCTTCCGGTGGGTTTGTGGGTTTGGGGT,870
12,TAGCCACGAACCGGAAACGTTAAACCACAGCTCCGT,994
13,GCTTAAGGAAGGGACAACTAGAGTGGGTTACTCTGC,863
14,CACCTCACAGCCCGGATACAAACCGCCTACCCGCCC,1300
15,CCAGCTACACAGGATGCTGCGGTGGGCGGAATGCTC,801
16,GTCCCCTGAATTTTCCTGTGGTTCTTATCACCAGGT,1180
17,ACCCTGAAATTACCCGGATGTGGTCCCCGCGCGCGC,898
18,GCACCCTTCCTGCTTCCCACAGTGTGGTATAAGAGG,965
19,ACATGGTCTCGCTTCCTGTTTACACCACAGAAAGCT,1040
20,TGCAGTCTCAACTTCCTGCGGTCAAGTGATCCTTCA,3750

row,Sequence,RUNX1 binding intensity
1,TGGCAGAGCACATCCTGTGCGGTTTTCAGTTTTGCT,2600
2,GTCGGAAGTGGCCGTGAGCCCAAGCCGCGGTCCCGG,678
3,ATCAGTCAACTTCCCCCACTCCCTCCCACAAAGAAA,1400
4,AGCGCTTCCTGGCTCCGGCCCCGCCCCTGCGGTCGG,942
5,AGAAGCTGCAGTCCCGGAAGCGGTTTTAGGGGGCCG,725
6,GAGTCTACAGCGGAAGCCACCACATGCCCCACCCCC,904
7,TTTCCACTTCCTGTTCTACTTGTGGCTACTGACTCA,1100
8,ATCTTGGCCCATATCCTGTGGTGTTCTGCTAGAGGT,791
9,TTTCTTCTGATCTTCCTCCCCGCACGTCTGCACAGG,1220
10,CCCTGAGCACTTCCCCGTAAGGCTGCGGTGCACGGG,871
11,GGCGGGGCATCCGGCAGCACCGCCTGCGGGCGCCCG,667
12,TTTCTGAAACCCTCAGGATGTGGGTTTTCACACTGT,800
13,ATAGACTCAGGAAGTGATTGTGGTAAGATTCTATAT,829
14,GAGCCGGAAGTGAAGGAGGGCTTGTGGGAGATGGAG,713
15,GCGCGGCCCGGAAGGGGGTAACCGCTGAGTCTTTGA,784
16,GAGGGGGAGGTTTCCGGGGCCTGTGGTTACTACACT,943
17,TGGGGAGCAGGAAGCTGGGGGCGGTTGTGGAGGGAC,723
18,GCTGAGGCCGGAAGAGGGTGGGGCCGCGGTGGCTAG,756
19,TTACAATCATTTCCTCTCTGTGGTTTGGTGACAAAT,1620
20,CCCGCGACACAAGGCGGATGTGGTACCCTCACTTGT,820
